Test results taken from PubChem BioAssay (NCATS).
Inconclusive results are not listed. A call without a number means that no potency is given here. Values without a mark were called inactive. Activity calls are given as the source filed them. Calls come from the whole dose curve; as a rule, active = well fitted cell-killing curve with a large enough effect; inconclusive = small, poorly fitted or top-dose-only effect; inactive = no such curve, though single readings can be large or run the other way.

Experiment: qHTS of pediatric cancer cell lines to identify multiple opportunities for drug repurposing: Primary screen for SJ-GBM2 cells (AID 1347091)
Conditions: SJ-GBM2 viability, CellTiter-Glo luminescence, 48 h; series mostly up to 46 µM
From the text: Drug repurposing or repositioning has been offered as a strategy for drug development in oncology programs. This approach has special potential for childhood cancers and other rare or orphan diseases, where the expected return on new drug development has been a disincentive to pharmaceuticals.
In this project we exploit the poly-pharmacology of drugs to discover new indications via phenotypic screening of a panel of 19 well-characterized cell lines derived from solid tumors seen in children and adolescents. The goal is to identify approved drugs with previously unrecognized anticancer properties that has the potential to reveal new mechanisms and biological processes involved in carcinogenesis or drug resistance. We employed a titration-based paradigm (quantitative high-throughput screening or qHTS), where all compounds were tested at multiple concentrations for their effect on cell viability. Concentration-response curves (CRCs) were derived directly from the primary screen, and both potency and efficacy values were used to identify compounds with robust bioactivity profiles. We screened the NIH Chemical Genomics Center (NCGC) Pharmaceutical Collection (NPC) and Mechanism Interrogation Plate (MIPE) small molecule collections of approved and investigational compounds against these cell lines; and measured metabolically active cells after 48 hours of compound treatment as a proxy for cell viability.
Assay Submitter: Nathalia J. Martinez, National Center for Advancing Translational Sciences, National Institutes of Health, Rockville, MD, USA; email: natalia.martinez@nih.gov
[1] Shen, M et al. Quantitative high-throughput phenotypic screening of pediatric cancer cell lines identifies multiple opportunities for drug repurposing. Oncotarget 2017 Dec 19;9(4):4758-4772. PMID 29435139.
The cells were obtained from University of North Carolina (UNC), Pediatric Preclinical Testing Program (PPT), and Coriell Institute (CI).
qHTS cell viability assay:
Cells were assayed in growth media at a density of 500-1,000 cells/well. Five microliters of cells were dispensed into 1,536-well, white, solid-bottom, TC-treated plates (Greiner Bio One) using a multidrop dispenser and incubated at 37 degrees C, 5% CO2, under a humidified atmosphere for 5 hours. Twenty-three nanoliters of compounds and controls (neutral control DMSO or positive control bortezomib at final concentration of 2.3 µM) were subsequently transferred by Kalypsys pintool. For primary screens, the MIPE collection was tested at 11-point dilutions (final concentrations range from 0.78 nM to 46 µM) and the NPC collection at 8-point dilutions (final concentrations range from 0.59 nM to 46 µM). Compounds tested in follow-up screens were assayed at 11-point dilutions. Cells were incubated for 48 hours, followed by addition of 3 uL of CellTiter-Glo (Promega). After a 15 min incubation at room temperature, samples were analyzed for luminescence intensity using a ViewLux High-throughput CCD imager equipped with clear filters.

SMILES | Potency | activity change, negative = cytotoxic
N[C@H]1C(O)O[C@H](CO)[C@@H](O)[C@@H]1O (stereo not given in full) | inactive | 
NC(N)=NCCC[C@H](N)C(=O)O |  | 11.2% [at 4.84 µM]
CC(C)C(=O)c1c(C(C)C)nn2ccccc12 | inactive | 
CO/N=C(\C(=O)N[C@@H]1C(=O)N2C(C(=O)O)=C(CSc3nc(=O)c(O)nn3C)CS[C@H]12)c1csc(N)n1 | inactive | 
Cc1cccc(C)c1NC(=O)CN(CC(=O)O)CC(=O)O | inactive | 
Oc1ccc(C(O)CNCCCCCCNCC(O)c2ccc(O)c(O)c2)cc1O (stereo not given) | inactive | 
CC12CCC(CC1)C(C)(C)O2 | inactive | 
CCCc1c(OCCCCc2nn[nH]n2)ccc(C(C)=O)c1O | inactive | 
CCCCN(CCCC)CCCOC(=O)c1ccc(N)cc1 | inactive | 
C[C@]12CC[C@@H]3c4ccc(O)cc4CC[C@H]3[C@@H]1CCC2=O | inactive | 
C[C@@H](O)[C@H](N)C(=O)O | inactive | 
Nc1ccc(S(=O)(=O)Nc2ccc(Cl)nn2)cc1 | inactive | 
O=C(CCCN1CCN(c2ccccn2)CC1)c1ccc(F)cc1 | inactive | 
C[C@H](N)[C@H](O)c1cccc(O)c1 | inactive | 
CCCCCCCCCCCCCCCC(=O)NCCO | inactive | 
Nc1nc2c(ncn2CCC(CO)CO)c(=O)[nH]1 | inactive | 
NS(=O)(=O)c1cc2c(cc1Cl)NC(CSCc1ccccc1)=NS2(=O)=O | inactive | 
COc1cc(C)c(Cc2cnc(N)nc2N)cc1OC | inactive | 
CNC(=O)Oc1ccc2c(c1)[C@]1(C)CCN(C)[C@@H]1N2C | inactive | 
O=C(O)COc1nn(Cc2ccccc2)c2ccccc12 | inactive | 

SMILES | Potency | activity change, negative = cytotoxic
CCOc1ccc2ccccc2c1C(=O)N[C@@H]1C(=O)N2[C@@H]1SC(C)(C)[C@@H]2C(=O)O | inactive | 
C[C@@H]1C[C@H]2[C@@H]3C[C@H](F)C4=CC(=O)C=C[C@]4(C)[C@@]3(F)[C@@H](O)C[C@]2(C)[C@@]1(O)C(=O)CO | inactive | 
NS(=O)(=O)c1cc2c(cc1C(F)(F)F)NC(Cc1ccccc1)NS2(=O)=O (stereo not given) | inactive | 
c1ccc2c(CC3=NCCN3)cccc2c1 | inactive | 
CN(C)CCOC(C)(c1ccccc1)c1ccccn1 (stereo not given) | inactive | 
CC1=C(CC(=O)O)c2cc(F)ccc2/C1=C\c1ccc(S(C)(=O)=O)cc1 | inactive | 
CCCCN1CCCC[C@H]1C(=O)Nc1c(C)cccc1C | inactive | 
O=C(O)c1ccccc1-c1ccc(C(F)(F)F)cc1 | inactive | 
CN1CCCCC1CCN1c2ccccc2Sc2ccc(S(C)=O)cc21 (stereo not given) | inactive | 
NC(CSCC(=O)O)C(=O)O (stereo not given) | inactive | 
CCCCCCCCCCCCOS(=O)(=O)O | inactive | 
N[C@H](C(=O)O)c1ccc(O)cc1 | inactive | 
Nc1cc(=O)[nH]c(N)n1 | inactive | 
CN(C)CCN(Cc1ccccc1)c1ccccn1 | inactive | 
CCCCN(CCCC)CC(O)c1cc(Cl)cc2c1-c1ccc(Cl)cc1/C2=C/c1ccc(Cl)cc1 (stereo not given) | inactive | 
C[C@H]1O[C@@H](n2cc(F)c(=O)[nH]c2=O)[C@H](O)[C@@H]1O | inactive | 
C[C@@H]1CN(c2c(F)c(F)c3c(=O)c(C(=O)O)cn(C4CC4)c3c2F)C[C@H](C)N1 | inactive | 
C[C@](N)(Cc1ccc(O)cc1)C(=O)O |  | 11.8% [at 4.84 µM]
CC1(C)[C@@H]2CC[C@@]1(C)C(=O)C2 | inactive | 
CN(C)CCCO[C@@H]1[C@H]2OC(C)(C)O[C@H]2O[C@@H]1C(O)CO (stereo not given in full) | inactive | 
